Results taken from PubChem BioAssay AID623959 (National Center for Advancing Translational Sciences (NCATS), 2012).
Hit rate of the full screen: of about 1,400 compounds, fewer than 10 were called active. Roughly 8% stayed inconclusive and do not appear here. Calls come from the whole dose curve; as a rule, active = well fitted curve in the direction sought with a large enough effect; inconclusive = small, poorly fitted or top-dose-only effect, or another doubt; inactive = no such curve, though single readings can be large or run the other way. Only a sample is shown.

target: Transient receptor potential cation channel subfamily V member 1 (Homo sapiens) (UniProt Q8NER1); test: qHTS Assay for Compounds that Act as Potentiators of the Vanilloid Receptor 1: Hit Validation; conditions: TRPV1-expressing cells, Fluo-8 calcium influx, capsaicin EC20; series mostly up to 42.1 µM
Sequence (Q8NER1 whole entry, looked up): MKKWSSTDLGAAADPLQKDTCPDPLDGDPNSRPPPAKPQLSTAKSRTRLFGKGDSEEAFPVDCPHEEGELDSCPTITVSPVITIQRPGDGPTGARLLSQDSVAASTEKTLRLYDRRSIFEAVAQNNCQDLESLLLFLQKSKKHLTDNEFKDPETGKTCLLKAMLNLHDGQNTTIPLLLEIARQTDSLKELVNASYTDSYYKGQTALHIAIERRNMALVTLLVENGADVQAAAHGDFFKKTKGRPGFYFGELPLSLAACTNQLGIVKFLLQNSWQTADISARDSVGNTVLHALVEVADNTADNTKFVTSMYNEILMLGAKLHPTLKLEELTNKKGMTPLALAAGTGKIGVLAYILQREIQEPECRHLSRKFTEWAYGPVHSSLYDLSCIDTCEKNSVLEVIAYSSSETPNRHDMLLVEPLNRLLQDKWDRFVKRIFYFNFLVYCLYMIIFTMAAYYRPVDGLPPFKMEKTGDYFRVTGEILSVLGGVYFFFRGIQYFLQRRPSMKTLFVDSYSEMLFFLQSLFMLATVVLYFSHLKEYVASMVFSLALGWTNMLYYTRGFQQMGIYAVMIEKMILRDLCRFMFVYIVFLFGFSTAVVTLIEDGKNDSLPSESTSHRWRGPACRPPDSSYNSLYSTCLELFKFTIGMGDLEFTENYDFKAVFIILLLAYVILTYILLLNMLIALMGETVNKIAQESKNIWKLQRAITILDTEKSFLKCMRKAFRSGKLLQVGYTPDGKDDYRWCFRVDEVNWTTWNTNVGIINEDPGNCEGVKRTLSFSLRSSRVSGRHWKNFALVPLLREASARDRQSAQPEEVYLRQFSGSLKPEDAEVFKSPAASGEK
Source text: The transient receptor potential ion channel, family V, number 1, (TRPV1) is one of the most important molecular transducers of painful stimuli and a potential target for analgesic drug development. Although recent clinical trials with orthosteric antagonists have not produced a successful drug because of a hyperthermia side effect and their tendency to block thermal noxious pain, this ion channel is undeniably well placed in the pain pathway, and the idea of blocking pain signals before they enter the CNS is an excellent concept and of proven efficacy when TRPV1 agonists are used. We propose a new approach involving allosteric modulation to impose an activity-dependent constraint within the context of inflammation and tissue damage that would alter the responsiveness of the channel in a way that an orthosteric vanilloid antagonist cannot achieve. We believe that the allosteric modulator approach has not been explored for this target. The main goal of this proposal is to identify additional, new, potent allosteric modulators of TRPV1 that can be used to investigate TRPV1 function. Our recent report provides evidence of proof of concept, but the compounds are just at the edge of utility in terms of potency. […] The question of whether they can be used as analgesic agents is complex, but if suitable compounds are identified then testing for analgesic properties will be conducted. Compounds identified as agonists were re-tested in the primary screen for hit validation. NIH Chemical Genomics Center [NCGC] NIH Molecular Libraries Probe Centers Network [MLPCN] MLPCN Grant: MH089480 Assay Submitter (PI): Michael Iadarola, National Institute of Dental and Cranofacial Research
Upon TRPV1 activation in TRPV1 cells, the channel opens and extracellular cations flow through the channel into the cytosol. A calcium binding dye (Fluo-8) becomes fluorescent when bound to calcium. This dye is pre-loaded into cells and is used as a marker for calcium influx. The amount of accumulated calcium is precisely quantified using the FDSS kinetic reader and the calcium dye. For the HTS assay, freshly prepared cells are plated at a density of 2000/well in 3 ul medium in 1536-well plates and cultured overnight at 35.5C. Cells will be loaded with 1 ul of the homogeneous calcium dye (ABD Bioquest) at room temperature for 40 to 90 minutes. Plates will be loaded into the FDSS kinetic reader and a 1 sec / cycle for 10 second baseline signal will be measured. Compound library will then be added with a pintool at 23 nl and measured kinetically for 3 minutes. This portion of the read is considered the agonist portion of the screen. Following the 3 minutes of incubation, an on board pipettor will deliver 1 ul of capsaicin for a final concentration equal to the EC20. Signal will be measured kinetically for an additional 2 minutes. This portion of the read is considered the allosteric enhancer portion of the screen. The FDSS reader has a standard filter set capable of measuring calcium bound Fluo-8 (ex=480 and em=520 nm).

Potency, inactive:
CC(=O)CC(C)(C)S(=O)(=O)c1ccc(NC(C)=O)cc1
COc1ccc(C(=O)N(C)C2CCCN(Cc3ccccc3F)C2)cc1OC (stereo not drawn)
COc1cc(/C=N/NC(=S)Nc2cccnc2)cc(OC)c1OC
O=C(CSc1nc(C2CC2)nc2ccccc12)N1CCCCC1
COc1ccc(C2=NCCn3nc4ccccc4c32)cc1
Cn1ncc([N+](=O)[O-])c1C(=O)Nc1ccccc1
N#C/C(=N\Nc1ccc([N+](=O)[O-])cc1)C(=N)N1CCOCC1
COc1ccc(C(=O)N/N=C/c2ccc(OC)c(CSc3ccccn3)c2)cc1
CC(=O)Nc1cc(-c2ccccc2)ccc1O
COc1ccc(-c2cn3cc(C)ccc3n2)cc1OC
COCCNC(=O)c1cccc(OC2CCN(Cc3cccc(C(C)=O)c3)CC2)c1
COC(=O)[C@H](C)NC(=O)c1cc2c(cn1)[nH]c1ccccc12
CCOC(=O)C(Cc1ccccc1)C(=O)Nc1cccc(C)c1 (stereo not drawn)
NC(=O)C1(c2ccccc2)OC1c1ccccc1 (stereo not drawn)
COc1cc2[nH]c(C(=O)Nc3ccc(F)cc3)cc2c(OC)c1OC
O=[N+]([O-])c1ccc(O)c(/C=N/Nc2ccccc2[N+](=O)[O-])c1
CCN(c1ccccc1)S(=O)(=O)c1ccc2c(c1)N(C(C)=O)CCO2
CC(/C=C/c1ccc2c(c1)OCO2)=N\NC(=O)c1ccccc1
COc1ccc(Nc2nc(C)nc3c2oc2ccccc23)cc1
O=C(O)c1ccc(NC(=O)c2ccccc2Br)c(NC(=O)c2ccccc2Br)c1
COc1ccc(CNC(=S)Nc2cccc(F)c2)cc1
COc1ccc(C(=O)Nc2nc3ccccc3s2)cc1
Cc1cc(C)c(C#N)c(Cl)n1
Cc1cc(NC(=O)C(C)C)ncc1NC(=O)c1cccc(F)c1
CCOCc1c(C(=O)Nc2ccc(OC)nc2)oc2ccccc12
CSCCC(NC(=O)c1ccc(Cl)cc1)C(=O)NC(C)(C)C (stereo not drawn)
CCOC(=O)N1CCN(CCC(=O)Nc2cccc(Cl)c2C)CC1
Cc1nc([N+](=O)[O-])c(C(=O)OCc2ccccc2)n1C
Cc1oc(C(C)(C)C)cc1C(=O)N1CCCC1C(=O)O (stereo not drawn)
O=C(CSc1nc2ccccc2[nH]1)c1ccccc1F
CS(=O)(=O)N1N=C(c2cccs2)CC1c1ccc(Cl)o1 (stereo not drawn)
Cc1ccc2c(c1)nnn2C1CCN(C(=O)NCc2ccccc2)CC1
Cc1nn(C)c(C(=O)Nc2ccc(S(=O)(=O)NC34CC5CC(CC(C5)C3)C4)cc2)c1Br
CS(=O)(=O)Nc1nc2ccccc2[nH]1
CC(C)NC(=O)C1CC=CCC1C(=O)O (stereo not drawn)
Cc1cccnc1NC(N)=S
Cc1ccc(NC(=O)CSc2nnc(-c3ccccn3)n2C)cc1
CC(C)Oc1ccc(NC(=O)c2ccncc2)cc1
CC1CC(C)CN(C(=O)c2cc(S(=O)(=O)N3CCCCC3)ccc2Cl)C1 (stereo not drawn)
Cc1cccc(NCc2cc(Cl)cc(Cl)c2O)n1
O=C(O)c1sccc1S(=O)(=O)N1CCN(c2ccc(C(F)(F)F)cn2)CC1
CC1CCN(C(=O)c2cc(-c3ccc4c(c3)OCO4)on2)CC1
Cn1c(=O)c2ccccc2n(CC(=O)Nc2ccc3c(c2)OCCO3)c1=O
O=C(Cc1nc2ccccc2[nH]1)c1ccc(Cl)cc1
CC(Oc1cccc(Cl)c1)C(=O)Nc1nc(-c2ccccn2)cs1 (stereo not drawn)
Cc1cc(C)c(C(=O)N2CCCC(Nc3ccc(C)c(C)c3)C2)o1 (stereo not drawn)
Cc1[nH]c2ccccc2c1-c1nc2ccccc2[nH]1
CSc1ncccc1C(=O)OCc1ccc(Br)cc1
COc1ccc(-c2nn(-c3ccccc3)cc2C(=O)NC(=S)Nc2cc(Cl)ccc2Cl)cc1
CCOCCCn1c(=S)[nH]c2cc(C(=O)N3CCC(C(N)=O)(N4CCCCC4)CC3)ccc2c1=O
CCOc1c(Nc2ccc(C(C)C)cc2)c(=O)c1=O
O=C(Cc1cccs1)Nc1cccc(-c2nnc(-c3ccco3)o2)c1
O=C(NCc1ccncc1)c1ccc(Oc2ccccc2)cc1
CC(C)C[C@H](NC(=O)c1[nH]cnc1C(=O)N[C@@H](Cc1ccccc1)C(=O)OC(C)(C)C)C(=O)OC(C)(C)C
CC(C)(C)C(=O)CSc1ncnc2c1cnn2Cc1ccccc1
CCC(CO)NCc1ccc(OCC(O)c2ccccc2)c(OC)c1 (stereo not drawn)
COc1c(O)ccc(/C=N\NC(=O)c2ccc3c(c2)OCO3)c1[N+](=O)[O-]
O=C(CCCCn1c(=O)c2ccccc2n(CC(=O)NC2CCCC2)c1=O)NCc1ccco1
CC(=O)c1cccc(NC(=O)/C(=C\c2cccnc2)NC(=O)c2ccc(C)cc2)c1
C=C(C)c1cccc(C(C)(C)NC(=O)Nc2cccnc2)c1
COCCn1cnnc1SCC(=O)Nc1cc(OC)c([N+](=O)[O-])cc1C
Cc1ccc(NC(=O)CN(C)C(C)C(=O)Nc2ccc(S(=O)(=O)N3CCCC3)cc2)cc1 (stereo not drawn)
O=C(NCc1cccnc1)c1ccc(-c2ccc(Cl)cc2)o1
CC(C)=NOCC(=O)Nn1c(COc2ccccc2)nc2ccccc2c1=O
O=C(Nc1ccc(F)cc1)c1ccc2ncsc2c1
CC(=O)Oc1ccc(/C=C/c2nc3ccccc3c(=O)o2)cc1
CCOc1ccc(OCCC(=O)N(CC(=O)Nc2ccccc2C(F)(F)F)Cc2ccco2)cc1
CN(C)/C=C/C(=O)c1nnn(C2CCCCC2)c1NC1CCCCC1
